# Assay outcomes from PubChem.
# Shown are actives, neighbours in structure and some others; about 1.6% of the full set was active somewhere.
# KCNQ2 pot: enhances the rat KCNQ2 potassium channel | CHO-K1 KCNQ2, FluxOR thallium flux fluorescence; active compounds read high | B-score at 10 µM | 310,000 compounds, 0.54% hits;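 active means fluorescence ratio B-score at least 3 SD of library B-scores, with initial fluorescence B-score within 3 of them, cut at about 5.3 in these data; same plate scores as AID 2156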;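 further: B-score of peak minus minimum over baseline fluorescence ratio after K+ and Tl+ stimulus; positive B-score means potentiation of KCNQ2 with more thallium influx and brighter signal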
# KCNQ2 block: KCNQ2 (rat) channel inhibition; O88943; CHO-K1 KCNQ2, FluxOR thallium flux, 20 min; active compounds read low; B-score at 10 µM; 310,000 compounds, 1.1% hits; AID 2156;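 active means fluorescence ratio B-score at most minus 3 library SDs, with starting brightness B-score within 2 library SDs, cut at about -5.5 in these data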
# Kir21 conf inh: confirmation of mouse Kir2.1 potassium channel inhibitors; shares compounds with KCNQ2 pot; Kir2.1-expressing cells, FluxOR thallium flux fluorescence; active compounds read low; Tl flux remaining, % of negative control (active compounds read low), % at 10 µM; 2,300 compounds, 41% hits; AID 2032;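 active means Primary-screen hit whose thallium flux fell at least 3 control SD below untreated wells in both duplicates, with normal baseline fluorescence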;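 further: 0% = blank wells without stimulus and 100% = stimulated no-compound controls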
# HEK293 ctr: alters thallium flux in parental HEK293 cells, Kir2.1 counter-screen; shares compounds with KCNQ2 pot; FluxOR thallium flux fluorescence; 0% = unstimulated blank wells; FluxOR signal as % of negative control (100 = no effect), % at 10 µM; 2,300 compounds, 19% hits;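 active means dye signal at least 3 control SD above or below untreated wells in both duplicates, raw fluorescence within 3, either direction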;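 further: percent is based on the flux ratio of peak minus minimum fluorescence over baseline F0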
# CHO-K1 ctr: alters thallium flux in parental CHO-K1 cells, KCNQ2 counter-screen; shares compounds with KCNQ2 pot; FluxOR thallium flux fluorescence; zero = vehicle mean+3SD, 100% = vehicle-minus-blank window; activity increase over 3SD of controls, % at 10 µM; 1,200 compounds, 43% hits; AID 2282;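 active means signal rise of at least 3 SD above the untreated control mean, in both duplicate wells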;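 further: counter screen of KCNQ2 potentiator hits so any rise reflects channel-independent effects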
# KCNQ1 pot spec: tests whether KCNQ2 potentiators also act on human KCNQ1; CHO KCNQ1 stable, FluxOR thallium flux fluorescence; beyond 3SD, as % of vehicle-control signal; 1,200 compounds, 28% hits; shares compounds with KCNQ2 pot; activation over 3SD threshold, % at 10 µM;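 active means fluorescence ratio rise of at least 3 SD of vehicle wells above their mean, in both replicate wells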;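 further: 0% = vehicle mean plus 3 SD and 100% = vehicle minus unstimulated blank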
# Target sequence (P51787 whole entry, looked up): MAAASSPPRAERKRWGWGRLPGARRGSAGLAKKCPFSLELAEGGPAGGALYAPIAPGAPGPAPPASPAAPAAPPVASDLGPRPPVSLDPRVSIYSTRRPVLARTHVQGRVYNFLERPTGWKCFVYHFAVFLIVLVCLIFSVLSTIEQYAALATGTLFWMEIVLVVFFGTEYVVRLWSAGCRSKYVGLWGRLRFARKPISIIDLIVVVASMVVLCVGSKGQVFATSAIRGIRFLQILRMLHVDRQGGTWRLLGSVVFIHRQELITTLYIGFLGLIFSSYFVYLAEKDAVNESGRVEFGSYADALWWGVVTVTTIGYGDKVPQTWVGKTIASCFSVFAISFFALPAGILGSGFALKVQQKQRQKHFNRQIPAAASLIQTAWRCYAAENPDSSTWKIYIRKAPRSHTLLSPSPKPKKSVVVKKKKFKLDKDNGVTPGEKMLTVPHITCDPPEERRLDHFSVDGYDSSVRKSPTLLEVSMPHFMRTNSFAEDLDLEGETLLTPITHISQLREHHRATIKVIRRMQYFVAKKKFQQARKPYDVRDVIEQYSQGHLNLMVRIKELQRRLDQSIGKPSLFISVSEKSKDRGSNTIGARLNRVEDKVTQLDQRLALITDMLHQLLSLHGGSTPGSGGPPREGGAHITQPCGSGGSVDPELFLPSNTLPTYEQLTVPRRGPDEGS
# KCNQ2 pot conf: confirmation of rat KCNQ2 potassium channel potentiators | 1,200 compounds, 68% hits | shares compounds with KCNQ2 pot | potentiation, less the hit threshold, % at 10 µM | CHO-KCNQ2 cells, FluxOR thallium flux fluorescence;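 active means fluorescence ratio rising 3 SD or more over the vehicle control mean in both replicates, plus primary screen hit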;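 further: peak minus minimum thallium fluorescence divided by baseline after K/Tl stimulus; 0% = vehicle mean plus 3 SD and 100% = vehicle minus unstimulated blank difference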
# Kir21 spec: selectivity of KCNQ2 potentiators: effect on mouse Kir2.1; AID 2345; activity over 3SD threshold, % at 10 µM; shares compounds with KCNQ2 pot; 1,200 compounds, 2% hits; HEK293 Kir2.1, FluxOR thallium flux fluorescence;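 active means fluorescence ratio rise of at least 3 SD above the vehicle-control mean, seen in both replicates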;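 further: 0% = vehicle mean plus 3 SD and 100% = vehicle minus no-stimulus blank window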
# KCNQ2 W236L MoA: KCNQ2 potentiators acting on retigabine-insensitive rat KCNQ2 W236L mutant | 940 compounds, 10% hits | current increase over 3SD of negative controls (%), active compounds read high, % at 25 µM | shares compounds with KCNQ2 pot | CHO KCNQ2-W236L, automated patch clamp current;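 active means current increase at least 3 SD of the untreated controls above them in both duplicate recordings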
# Numbers without * were called inactive; i = inactive; / = no result given.
SMILES,KCNQ2 pot,KCNQ2 block,Kir21 conf inh,HEK293 ctr,others
COc1ccc(NC(=O)CSCC(=O)Nc2cccc3ncccc23)cc1,/,i,/,/,
CCC1(C(=O)OC)CCc2c(cc(OC)c3ccccc23)C1=O (stereo not drawn),/,i,/,/,
NC(=O)C1CCN(Cc2cccc(OCc3ccccc3)c2)CC1,0.01,i,/,/,
Cc1cccc(NC(=S)NCc2ccc3c(c2)OCO3)c1,0.23,i,/,/,
COc1ccc(C[C@H]2CN3C(=NC[C@@H]3C(C)C)N2CCNC(=O)CCC2CCCCC2)cc1,/,i,64%*,i,
Cc1ccc2oc(C(=O)N(Cc3ccncc3)CC3CCCO3)c(C)c2c1 (stereo not drawn),/,i,/,/,
CCn1c(CNc2ccc(Cl)cc2)nnc1SCc1ccccc1,/,i,63%*,i,
CN(CC(=O)Nc1cccc(F)c1)CC(=O)Nc1ccccc1Oc1ccccc1,/,i,/,/,
CN(C)c1ccc(Nc2nc(N)c3ccccc3n2)cc1,1.5,i,32%*,i,
c1ccc(COc2ccc(OCCCNC3CCCC3)cc2)cc1,/,i,30%*,i,
Cc1cc(N2CCCC2=O)ccc1S(=O)(=O)NC1CCCCC1,0.7,i,/,/,
CCOC(=O)c1sc2nc(CC(=O)OC)nc(NCc3ccco3)c2c1C,1.5,i,/,/,
Cc1ccc(Cl)c2c(N=Nc3ccccc3)c(O)[nH]c12,/,i,/,/,
CC(=O)c1cccc(NC(=O)c2ccccc2N(C)S(=O)(=O)c2ccc(C)cc2)c1,/,i,/,/,
O=[N+]([O-])c1cc(Br)c2nsnc2c1N1CCOCC1,/,i,/,/,
CC1=NN(C(=O)c2ccc(Cl)cc2)C(O)(c2ccccc2)C1 (stereo not drawn),20*,i,i,i,CHO-K1 ctr=-14;KCNQ1 pot spec=-7;KCNQ2 pot conf=-2;Kir21 spec=-40;KCNQ2 W236L MoA=i
CC(C)c1ccc(NC(=O)[C@H]2CSCN2C(=O)[C@@H]2CCC(=O)N2)cc1,1.1,i,/,/,
Nc1nc(-c2ccc(Cl)cc2)nn1C(=O)c1cccs1,0.01,i,/,/,
CCn1c(=O)c2cc(C(=O)N(C)c3ccc(OC)cc3OC)sc2c2ccccc21,/,i,/,/,
Cc1cc(NC(=O)CSc2nnc(C)n2-c2ccccc2C)no1,0.79,i,/,/,
CS(=O)(=O)N1CCN(c2ccc(NC(=S)NC(=O)c3cccs3)cc2)CC1,/,i,/,/,
C=CCn1c(SCc2ccc(C#N)cc2)nnc1-c1cccc(Cl)c1,/,i,52%*,72%*,
N#CC1=C(N)N(c2ccccc2)C(c2cccc([N+](=O)[O-])c2)C1(C#N)C#N (stereo not drawn),/,i,59%*,72%*,
Cc1ccc(Cl)c(OCC(=O)NCC(c2cccs2)N2CCOCC2)c1 (stereo not drawn),/,i,64%*,i,
Cc1cc(C)c(CN2CCC(n3nccc3NC(=O)C3CCOC3)CC2)cc1C (stereo not drawn),0.03,i,/,/,
SMILES,KCNQ2 pot,KCNQ2 block,Kir21 conf inh,HEK293 ctr,others
COc1ccc2c(c1)CC(C(=O)Nc1ccc(Cl)cc1)/C(=N/O)O2 (stereo not drawn),/,i,/,/,
CN(CC(=O)Nc1ccc(F)cc1)C(=O)COC(=O)CN1C(=O)NC2(CCCC2)C1=O,1.2,i,/,/,
CCc1cccc(C)c1NC(=O)c1ccc2c(c1)CCN2S(C)(=O)=O,1,i,/,/,
O=C(NC12CC3CC(CC(C3)C1)C2)c1cccnc1Cl,/,i,/,/,
CC(C)c1cc(Br)ccc1OCCCN1C(=O)NC(C)(C)C1=O,/,i,i,i,
CCc1nnc(NC(=O)c2nc(S(=O)(=O)Cc3ccc(C)cc3)ncc2Cl)s1,15*,i,/,/,CHO-K1 ctr=-22;KCNQ1 pot spec=-16;KCNQ2 pot conf=63*;Kir21 spec=-53;KCNQ2 W236L MoA=26%*
Cc1ccc(O)c(NC(=S)NC(=O)Cc2ccc(Cl)cc2)c1,7*,i,i,i,CHO-K1 ctr=0.0*;KCNQ1 pot spec=-14;KCNQ2 pot conf=-22;Kir21 spec=-44
O=C(Nn1cnnc1)c1ccc(Cl)c(Cl)c1,1.4,i,/,/,
O=C(c1ccc(-n2cncn2)c([N+](=O)[O-])c1)N1CCN(S(=O)(=O)c2cccc(F)c2)CC1,0.07,i,/,/,
COc1cccc(CN(C)C(=O)Cc2ccc(OC)c(S(=O)(=O)N3CCOCC3)c2)c1,1.1,i,/,/,
COc1ccc(NC(=S)NC(=O)c2ccc(Br)o2)cc1,8.5*,i,i,200%*,CHO-K1 ctr=-6;KCNQ1 pot spec=-4;KCNQ2 pot conf=39*;Kir21 spec=-23;KCNQ2 W236L MoA=i
CCOC(=O)C1CCN(c2c(NCc3ccc(C(=O)Nc4ccc(C)cc4)cc3)c(=O)c2=O)CC1,/,i,/,/,
CCOc1ccccc1C(=O)NC1CCNCC1,0.2,i,/,/,
O=C(c1sc2cc(Cl)ccc2c1Cl)N1CCN(CCc2ccccn2)CC1,/,i,/,/,
O=C(Cn1cccc1C(=O)c1ccccc1)NCc1ccc(F)cc1,0.75,i,/,/,
O=C(COC(=O)c1cccc(Br)c1)NCCNC(=O)COC(=O)c1cccc(Br)c1,/,i,/,/,
CC1(C)CC(=O)C(C(c2ccco2)C2C(=O)CC(C)(C)CC2=O)C(=O)C1,9.8*,i,i,74%*,CHO-K1 ctr=-40;KCNQ1 pot spec=-16;KCNQ2 pot conf=40*;Kir21 spec=-37;KCNQ2 W236L MoA=i
O=c1c2cc(Cl)ccc2[nH]c(=S)n1Cc1ccco1,/,i,/,/,
C=CCn1c(=S)[nH]c2ccc(Br)cc2c1=O,5.9*,i,i,i,CHO-K1 ctr=-9;KCNQ1 pot spec=-38;KCNQ2 pot conf=-5;Kir21 spec=-36;KCNQ2 W236L MoA=i
COc1ccc(OC)c(C(C(=O)NC2CCCCC2)N(C(=O)c2ccccn2)c2cccnc2)c1 (stereo not drawn),0.82,i,/,/,
O=C(NNC1=C(C(=O)C(F)(F)F)CCC1)c1ccccc1Cl,19*,i,i,i,CHO-K1 ctr=-8;KCNQ1 pot spec=-20;KCNQ2 pot conf=74*;Kir21 spec=-28;KCNQ2 W236L MoA=i
CC(NC(=O)C1CCCC1)c1ccc(Br)cc1 (stereo not drawn),7.1*,i,i,i,CHO-K1 ctr=-21;KCNQ1 pot spec=28*;KCNQ2 pot conf=9.0*;Kir21 spec=-28;KCNQ2 W236L MoA=i
Oc1ccccc1Nc1nc(NCC2CCCO2)c2ccccc2n1 (stereo not drawn),/,i,46%*,i,
